Bioassay records from PubChem BioAssay.
Gal4-VP16 FLuc: Gal4-VP16 reporter inhibition counter-screen. 3.5% of 310,000 active. Drosophila S2 Gal4-VP16 UAS-luciferase, luminescence, 20 h. Potency, µM (series often up to 53.6 µM), for inactives: top-dose activity, negative = inhibition, usual class: inhibitors;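 also: Gal4-VP16 expression switched on by copper sulfate through the metallothionein promoter; potency is read from the fitted curve at half-maximal effect; nearly all actives have a fitted effect of over 50% in size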
IL-1B inflam inh: blocks inflammasome-driven IL-1 beta release. activity change, % at 57.5 µM. 4.7% of 360,000 active. THP-1 LPS/ATP IL-1B secretion, AlphaLISA, 16 h; hits give low values; in the data active = activity change below about -50%; inconclusive = mostly about -30% to -49%
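Secreted IL-1B measured by AlphaLISA bead assay after 16 h compound exposure of THP-1 cells; compounds (final up to 57.5 uM) added 1 h before LPS (250 ng/mL) and ATP (1.25 mM) stimulation; lower signal means less secretion.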
ELG1 repair inh: ELG1-dependent DNA repair inhibition; HEK293T ELG1-luciferase reporter, luminescence, 16 h; DNA damage induced by 5-fluorouridine; Potency, µM (top dose mostly 46.1 µM), for the others: top-dose activity change, negative = inhibition, hits mostly inhibitors; 2.3% of 330,000 active; AID 504467; also: potency is read from the fitted curve at half-maximal effect; nearly all actives have a fitted effect of over 55% in size
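DMSO vehicle served as the neutral condition. Each well held 2,000 cells given 5-fluorouridine plus compound; after 16 hr at 37 °C/5% CO2, ONE-Glo was added and luciferase measured 30 min later.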
TDP1 cell CPT: growth inhibition of DT40 Tdp1-/-;hTDP1 cells with camptothecin (screen for TDP1 inhibitors). chicken DT40 Tdp1-/-;hTDP1 cells + 20 nM CPT, ATP luminescence, 48 h. Potency, µM (titrated, usually from 46.2 µM), inactives show top-dose activity change, negative = growth inhibition, most hits filed as inhibitors. 12% of 420,000 active; also: potency is read from the fitted curve at half-maximal effect; nearly all actives have a fitted effect of over 55% in size
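Cell growth measured by CellTiter-Glo luminescence after a minimum 48 h, 37 C compound exposure with 20 nM CPT in Tdp1-knockout DT40 cells stably expressing hTDP1, seeded 400/well; qHTS titration format.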
DT40 TDP1 no CPT: qHTS for Inhibitors of human tyrosyl-DNA phosphodiesterase 1 (TDP1): qHTS in cells in absence of CPT | DT40 Tdp1-/- hTDP1 cells, no CPT, ATP luminescence, 48 h | Potency, µM (series often up to 46.2 µM), inactives show at the top dose activity change, negative = growth inhibition, usual class: inhibitors | 15% of 420,000 active; also: potency is read from the fitted curve at half-maximal effect; nearly all actives have a fitted effect of over 55% in size
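Readout: luminescence from CellTiter-Glo after 30 min in the dark at RT. Cells: DT40 Tdp1-/- with stable hTDP1, 400/well. Exposure: compounds alone, ≥48 hr, 37 °C.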
RORgamma inh: inhibitors of mouse ROR gamma transcriptional activity. P51450. Drosophila S2 Gal4-RORgamma UAS-luciferase reporter, 20 h. Potency, µM (highest dose often 53.6 µM), for the others: top-dose activity change, negative = inhibition, actives largely listed as inhibitors. 5.4% of 310,000 active. AID 2551; also: potency is read from the fitted curve at half-maximal effect; nearly all actives have a fitted effect of over 60% in size
Target sequence (P51450 whole entry, looked up, the tested form may be a part): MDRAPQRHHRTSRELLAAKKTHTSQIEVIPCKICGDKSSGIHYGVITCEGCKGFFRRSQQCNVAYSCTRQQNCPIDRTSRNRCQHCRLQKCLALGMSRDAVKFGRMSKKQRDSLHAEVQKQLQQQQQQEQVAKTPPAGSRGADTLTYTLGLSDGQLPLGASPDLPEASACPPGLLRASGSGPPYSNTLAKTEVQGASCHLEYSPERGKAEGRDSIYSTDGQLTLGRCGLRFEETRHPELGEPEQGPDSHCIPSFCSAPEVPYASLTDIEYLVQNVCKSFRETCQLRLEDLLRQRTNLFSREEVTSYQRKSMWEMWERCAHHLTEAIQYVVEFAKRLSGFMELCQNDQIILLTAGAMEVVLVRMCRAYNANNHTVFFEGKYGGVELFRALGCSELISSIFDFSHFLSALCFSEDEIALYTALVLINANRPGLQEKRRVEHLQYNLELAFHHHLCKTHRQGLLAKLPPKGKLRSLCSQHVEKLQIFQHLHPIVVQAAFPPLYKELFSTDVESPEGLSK
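A Gal4/UAS one-hybrid system in insect cells: metallothionein-promoter Gal4–ROR gamma fusion plus Photinus luciferase reporter. Copper sulfate 700 uM final, 20 hr ambient incubation, luminescent detection after 10 min with reagent.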
Active calls of the source: *; ? = inconclusive; . = no result shown; ! = not active in a repeat; [ ] = remark or other dose. Compounds with a hit are over-represented: about 21% of the library has one in this group of screens. Unless noted, calls follow the shape of the dose curve; as a rule, active = well fitted curve in the direction sought with a large enough effect; inconclusive = small, poorly fitted or top-dose-only effect, or another doubt; inactive = no such curve, though single readings can be large; an effect the other way counts as inactive or inconclusive. % is scaled to controls: 0 for no effect and ±100 for the full control effect.

SMILES	Gal4-VP16 FLuc	IL-1B inflam inh	ELG1 repair inh	TDP1 cell CPT	DT40 TDP1 no CPT	RORgamma inh
COc1ccc(CCNc2ncnc3sc(C)cc23)cc1OC	0.398µM*	-15.3	?	0.581µM*	0.259µM*	?
CCc1ccccc1N(C)C(=O)c1cc2c(Cl)nc3ccc(C)cc3c2s1	.	.	.	?	18.4µM*	.
COc1ccc(OCCNc2cc(N3CCOCC3)ccc2[N+](=O)[O-])cc1	-1.4%	-16.9	?	?	?	41.0%
COCCn1c(C)cc(C(=O)COC(=O)c2cccc(O)c2)c1C	0.631µM*	-10.9	?	-23.8%	?	0.355µM*
Brc1ccc2nc(C3CCCCC3)c(Cc3ccsc3)n2c1	.	0.0	.	20.6µM*	16.4µM*	.
O=C(O)CCc1nc(-c2ccc(Cl)cc2)no1	-38.0%	29.5	1.3%	1.2%	-4.7%	-0.5%
O=C1CCC(O)CCN1CCSc1ccccc1 (stereo not drawn)	-5.2%	4.4	?	-4.1%	-2.4%	7.1%
COc1cc2c(cc1OC)C(COc1cccc(C(F)(F)F)c1)NCC2 (stereo not drawn)	-2.4%	-8.1	6.7%	20.6µM*	?	1.1%
CCOC(=O)c1ccccc1NC(=O)COC(=O)C(CC)Oc1ccccc1 (stereo not drawn)	.	2.9	.	-9.4%	?	.
CC1=C(c2ccc(C(C)C)cc2)S(=O)(=O)N=C1N1CCN(c2ccccc2F)CC1	.	.	.	?	18.4µM*	.
CN(C)c1ccc(C(C(=O)NCc2ccccc2)N(Cc2ccco2)C(=O)c2snc(C(N)=O)c2N)cc1 (stereo not drawn)	7.9%	-72.0*	?	14.6µM*	8.2µM*	4.1%
c1ccc2c(c1)nc1n2CCS1	2.0%	8.7	-0.6%	-2.2%	3.8%	5.1%
O=[N+]([O-])c1ccc2c(c1)C(=NO)c1cc(Cl)c(Cl)cc1-2	.	4.2	.	?	?	.
CCOC(=O)N/N=C1/C[C@@H](O)[C@@H](O)[C@@H]2[C@@H]3C(=O)N([C@@H](C)c4ccccc4)C(=O)[C@H]3CC[C@H]12	-13.8%[10 µM]	.	.	.	.	4.1%[10 µM]
Cc1ccc(CC(=O)Nc2nc3ccccc3[nH]2)cc1C	-27.2%	6.8	-1.4%	3.55µM*	1.78µM*	3.16µM*
S=C(NCC1CCCO1)Nc1ccc(Cl)cc1Cl (stereo not drawn)	?	-9.4	?	-3.5%	-20.4%	15.8µM*
Cc1ncc(CN2CCCC(C(=O)Nc3ccc(-c4cccc(F)c4)cc3)C2)cn1 (stereo not drawn)	-18.5%	-87.4*	0.7%	14.6µM*	?	26.7%
Cc1cccc(NC(=O)CCc2nc3sc4c(c3c(=O)[nH]2)CCCC4)n1	.	-7.5	?	?	18.4µM*	.
O=C(N/N=C/c1cccc(Oc2ccccc2)c1)c1cccc(O)c1	-0.1%	-4.8	17.8%	?	?	20.4%
O=C(Cc1ccccc1)N/N=C/c1cc2c(cc1Cl)OCO2	-15.6%	5.9	5.1%	?	29.1µM*	17.6%
O=C1CCN(Cc2cccnc2)CCN1[C@H](CO)Cc1ccccc1	-3.5%	-15.6	19.0%	-8.8%	-21.5%	-12.6%
Cc1ccc(N2C(=O)C3C(c4ccccc4)N4CCCN4C3(C)C2=O)cc1 (stereo not drawn)	-10.0%	-2.1	2.2%	-3.1%	-16.5%	-0.3%
COc1cc2c(cc1NC(=O)CSc1ccc(Cl)cc1)oc1ccccc12	-8.6%	-5.0	-7.1%	-31.6%	?	5.8%
COc1ccc(CN2CCOc3c(cc(-c4cccc(OC)n4)cc3OC)C2)c(O)c1	.	.	.	-3.7%	-0.7%	.
Cc1ccc(NC(=S)NCC2CCCO2)cc1C (stereo not drawn)	10µM*	7.2	24.0%	4.5%	-5.7%	?
SMILES	Gal4-VP16 FLuc	IL-1B inflam inh	ELG1 repair inh	TDP1 cell CPT	DT40 TDP1 no CPT	RORgamma inh
COC(=O)c1cc(NC(=O)c2c(C)noc2C)ccc1N1CCOCC1	6.5%	13.1	-0.2%	-14.1%	1.2%	1.2%
COc1ccc(C(=O)Nc2ccccc2C(=O)OCc2cc(=O)n3nc(C4CC4)sc3n2)cc1	.	.	.	8.4%	-2.6%	.
COc1ccc(-c2noc(CCC(=O)NCC3CCCO3)n2)cc1OC (stereo not drawn)	1.1%	2.6	24.1%	0.3%	4.4%	-12.6%
CNC(=S)N(CCCO)Cc1cc2cc3c(cc2[nH]c1=O)OCO3	-12.3%	3.8	-1.0%	2.1%	-2.7%	-29.6%
CC(=O)N1c2ccc(S(=O)(=O)N3CCC(C(=O)N4CCCC(C)C4)CC3)cc2CC1C (stereo not drawn)	-27.6%	1.2	-25.0%	20.6µM*	?	1.7%
CCOc1ccc(C(O)(CCC(C)C)C(CN2CCOCC2)c2ccccc2)cc1 (stereo not drawn)	-20.4%	-60.1*	-20.7%	?	20.6µM*	0.0%
COc1ccc(-c2cn3cccnc3n2)cc1NC(=O)c1ccc(Br)o1	-24.8%	-54.0*	?	15.8µM*	?	9.5%
Cc1cccn2c(=O)c(/C=C(\C#N)C(=O)NC3CCS(=O)(=O)C3)c(Oc3ccccc3Cl)nc12 (stereo not drawn)	0.7%	13.7	15.5%	?	20.6µM*	40.8%
O=c1c2cnn(-c3ccc(F)cc3)c2ncn1Cc1cccc(Cl)c1	.	.	.	-17.8%	-26.8%	.
COc1ccc(Nc2oc(COc3cccc(C)c3)nc2C#N)cc1	?	-9.0	?	-25.6%	-27.4%	0.0%
CC1(C(=O)NS(=O)(=O)c2ccc(F)cc2F)CCN1C(=O)CC1CCCC1 (stereo not drawn)	.	-18.2	.	0.4%	0.0%	.
